Screening results from PubChem BioAssay.
A selection: hits, their analogues and other compounds. The true share with any hit is near 2.9%.
pPAFAH FP inh – pPAFAH (human) enzyme inhibition. recombinant pPAFAH, FP-rhodamine probe fluorescence polarization. AID 463082. inhibition, % at 3.39 µM. 330,000 tested, 1.5% active;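 active = inhibition above the mean inhibition across the screen plus 3 SD, cut at about 25% in these data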;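 note: inhibitors block binding of the rhodamine activity-based probe so polarization drops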
Target sequence (Q13093 whole entry, looked up): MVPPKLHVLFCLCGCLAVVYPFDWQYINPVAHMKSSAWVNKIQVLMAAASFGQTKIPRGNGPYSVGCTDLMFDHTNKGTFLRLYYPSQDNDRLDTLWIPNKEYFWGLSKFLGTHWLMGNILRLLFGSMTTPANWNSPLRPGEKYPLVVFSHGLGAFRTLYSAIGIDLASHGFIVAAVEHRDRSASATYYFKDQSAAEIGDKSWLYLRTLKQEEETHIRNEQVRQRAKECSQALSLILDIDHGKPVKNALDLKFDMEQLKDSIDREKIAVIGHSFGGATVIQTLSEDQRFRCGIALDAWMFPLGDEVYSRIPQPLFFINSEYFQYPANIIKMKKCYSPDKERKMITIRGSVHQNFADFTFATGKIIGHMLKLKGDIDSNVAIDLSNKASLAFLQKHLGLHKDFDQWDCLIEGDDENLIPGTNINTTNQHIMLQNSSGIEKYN
PAFAH2 FP inh – PAFAH2 (human) inhibition; AID 492956; inhibition, % at 3.39 µM; recombinant PAFAH2, FP-rhodamine activity probe, fluorescence polarization; 340,000 tested, 0.99% active;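 active = inhibition above the mean over all tested compounds plus 3 SD, cut at about 30% in these data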;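 note: inhibitors block probe labeling of enzyme so polarization drops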
PAFAH1B2 inh – blocks human PAF acetylhydrolase 1b catalytic subunit 2. P68402. recombinant PAFAH1B2, FP-rhodamine activity probe, fluorescence polarization. AID 492953. inhibition, % at 3.39 µM. 340,000 tested, 1.2% active;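 active = inhibition above the mean of all tested compounds plus 3 SD, cut at about 24% in these data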
Target sequence (P68402 whole entry, looked up): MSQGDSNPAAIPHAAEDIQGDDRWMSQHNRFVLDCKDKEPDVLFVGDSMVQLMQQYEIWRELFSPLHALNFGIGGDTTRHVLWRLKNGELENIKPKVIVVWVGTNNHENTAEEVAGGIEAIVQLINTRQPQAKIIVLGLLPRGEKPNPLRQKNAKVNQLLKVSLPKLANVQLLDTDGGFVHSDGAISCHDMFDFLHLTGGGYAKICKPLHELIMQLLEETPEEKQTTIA
EBNA-1 inhibitor – blocks EBNA-1 binding to DNA; inhibition, % at 14.8 µM; 300,000 tested, 0.34% active; EBNA-1 DNA binding, fluorescence polarization; AID 1950; in the data active = inhibition above about 28%
PAFAH1B3 inh – blocks human PAF acetylhydrolase 1B catalytic subunit 3; Q15102; recombinant PAFAH1B3, FP-rhodamine probe, fluorescence polarization; inhibition, % at 3.39 µM; 340,000 tested, 0.28% active; AID 492972;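 active = inhibition above the screen-wide average of all tested compounds plus 3 SD, cut at about 25% in these data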
ZTA DNA inh – blocks Epstein-Barr virus ZTA, an EBNA-1 counter-screen | P03206 | ZTA-DNA binding, fluorescence polarization | inhibition, % at 11 µM | 320,000 tested, 0.15% active | AID 2234; in the data active = inhibition above about 33%
EBNA-1 confirm – EBNA-1 (EBV) inhibition, confirmation. AID 2292. inhibition, % at 14.8 µM. Recombinant EBNA-1 DBD, Cy5-DNA fluorescence polarization. 830 tested, 35% active. shares compounds with EBNA-1 inhibitor;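 active = mean inhibition across replicates above a set limit taken from the earlier primary screen, cut at about 28% in these data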
ZTA counter trip – counter-screen for EBNA-1 inhibitors: Epstein-Barr virus ZTA inhibitors, triplicate. inhibition, % at 11.1 µM. shares compounds with EBNA-1 inhibitor. Zta-ZRE DNA binding, Cy5 fluorescence polarization. AID 2328. 830 tested, under 10 active;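 active = mean inhibition over triplicates above a set limit taken from the primary EBNA-1 screen, cut at about 37% in these data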;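 note: purified full length Zta protein with Cy5 labeled ZRE DNA probe; inhibitors lower polarization by freeing the labeled DNA probe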
Each line names hits and unclear results; the compound was inactive in the other large screens (follow-up assays come after a bar, where shown).

O=C(O)c1cc(N/N=C/C=C/c2ccccc2[N+](=O)[O-])ccc1Cl	none
Cc1ccc(NC(=O)Cn2c(=O)n(CCCC(=O)NCc3ccco3)c(=O)c3ccccc32)cc1	EBNA-1 inhibitor 38 | EBNA-1 confirm 45 | ZTA counter trip inactive
COc1ccccc1NC(=S)N(Cc1ccco1)Cc1cc2cc(C)ccc2[nH]c1=O	EBNA-1 inhibitor 42 | EBNA-1 confirm inactive | ZTA counter trip inactive
Cc1ccc(N(Cc2ccc(C(=O)NC3CCCCC3)cc2)S(C)(=O)=O)cc1C	EBNA-1 inhibitor 31 | EBNA-1 confirm 34 | ZTA counter trip inactive
O=C(C[n+]1cccc(/C=N/O)c1)N1CCCc2ccccc21	none
CCc1cccc(C)c1NC(=O)CN(C)Cc1ccccc1F	none
Cc1nn(C(C)(C)C)c(NC(=O)c2ccccc2)c1C#N	none
NS(=O)(=O)c1ccc(NC(=S)Nc2ccn(Cc3cccc4ccccc34)n2)cc1	EBNA-1 inhibitor 29 | EBNA-1 confirm 34 | ZTA counter trip inactive
COC(=O)Nc1ccc(S(=O)(=O)N2CCCC(C(=O)NC3CCS(=O)(=O)C3)C2)cc1 (centres undefined)	none
NC(=O)C[N+]1(CC#CC(O)(c2ccccc2)c2ccccc2)CCCC1	EBNA-1 inhibitor 128 | EBNA-1 confirm inactive | ZTA counter trip inactive
Cc1cccn2c(=O)nc(SCC(=O)c3ccc(Cl)cc3)nc12	none
CCN(CC(=O)NCc1cccs1)S(=O)(=O)c1ccc([N+](=O)[O-])cc1	none
O=C(CN1C(=O)S/C(=C\C=C\c2ccccc2)C1=O)Nc1ccc(O)cc1	EBNA-1 inhibitor 52 | EBNA-1 confirm inactive | ZTA counter trip inactive
COc1cc([C@H]2Oc3cc([C@H]4Oc5cc(O)cc(O)c5C(=O)[C@@H]4O)ccc3O[C@@H]2CO)ccc1O	none
Cc1ccc(OCCC(=O)OCC(=O)NC2CCCC2)cc1	none
O=C(O)c1cccc(-c2ccc(/C=N/n3cnc4sc5c(c4c3=O)CCCC5)o2)c1	none (no result: PAFAH2 FP inh, PAFAH1B2 inh, PAFAH1B3 inh)
Cc1nc(C(C)NC(=O)CCc2nnc(-c3ccsc3)o2)cs1 (centres undefined)	none
COC(=O)c1ccc(NC(=O)Cn2nc(-c3ccncc3)nc2SCC(=O)Nc2nccs2)cc1	EBNA-1 inhibitor 52 | EBNA-1 confirm 35 | ZTA counter trip inactive
CC(/C=C1\SC(=S)N(CCC(=O)Nc2ccc(O)cc2)C1=O)=C\c1ccccc1	EBNA-1 inhibitor 34 | EBNA-1 confirm inactive | ZTA counter trip inactive
O=C1c2cccc3cccc(c23)C(=O)N1OS(=O)(=O)c1ccccc1	none
CN(C)c1ccc(NC(=O)Cn2c(=O)n(Cc3ccccc3)c(=O)c3ccccc32)cc1	EBNA-1 inhibitor 43 | EBNA-1 confirm 35 | ZTA counter trip inactive
C#CCOCCOCCOCCNc1nc(N2CCN(C(=O)[C@H]([C@@H](C)CC)n3cc([C@@H](N)Cc4ccc(O)cc4)nn3)CC2)nc(N2CCN(C(=O)[C@H](Cc3cc4ccccc4[nH]3)n3cc([C@@H](N)C(C)CC)nn3)CC2)n1 (some centres undefined)	none (no result: PAFAH2 FP inh, PAFAH1B2 inh, PAFAH1B3 inh)
CC(NC(=O)COc1ccc(/C=N/NC(=O)C(=O)Nc2ccccc2Br)cc1)c1ccccc1 (centres undefined)	EBNA-1 inhibitor 34 | EBNA-1 confirm 50 | ZTA counter trip inactive
O=C(Nc1cc2c3c(c1)CC(=O)N3CCC2)c1ccc(Cl)cc1	none
Cc1cccc(C)c1NC(=O)COc1ccc2c(C)c(Cc3ccccc3)c(=O)oc2c1	EBNA-1 inhibitor 68 | EBNA-1 confirm inactive | ZTA counter trip inactive
CC1CC(C)CN(S(=O)(=O)c2ccc(C(=O)NCc3ccc4c(c3)OCO4)cc2)C1 (centres undefined)	EBNA-1 inhibitor 53 | EBNA-1 confirm inactive | ZTA counter trip inactive
Cc1ccc(/C=C2\SC(=S)N(CCC(=O)NNC(=O)c3cccc(O)c3)C2=O)cc1	none
COc1ccc(-n2nc(C(=O)NCC(=O)NCc3cccc(F)c3)c3ccccc3c2=O)cc1Cl	EBNA-1 inhibitor 28 | EBNA-1 confirm inactive | ZTA counter trip inactive
CC(C)NC(=O)COc1nncc2ccccc12	none
O=C(COc1ccc(F)cc1)Nc1nnc(S(=O)(=O)N2CCCC2)s1	none
O=C1C(NS(=O)(=O)c2ccc(Br)cc2)=C(N2CCCCC2)C(=O)c2ccccc21	none
COc1ccc(NC(=S)NNC(=O)CNc2ccc(Cl)cc2)cc1	none
COc1ccccc1CNC(=O)CCC(=O)n1ncc2cc(C)ccc21	none
O=C(COc1ccccc1)N=C1SC2CS(=O)(=O)CC2N1Cc1ccccc1 (centres undefined)	EBNA-1 inhibitor active | EBNA-1 confirm inactive | ZTA counter trip inactive
Cc1oc2c(c1C(=O)c1ccc(Cl)cc1)C(=O)C(=O)c1ccccc1-2	none (no result: pPAFAH FP inh, EBNA-1 inhibitor, ZTA DNA inh)
Cc1ccccc1CN(C)C1CCN(C)CC1	none
CC/C(=N\N=C(/CC)c1ccccc1N)c1ccccc1N	none
Cc1ccc(/C=C2\SC(=S)N(CCC(=O)NNC(=O)c3ccc(O)cc3)C2=O)cc1	EBNA-1 inhibitor 29 | EBNA-1 confirm 57 | ZTA counter trip inactive
COc1ccc(S(=O)(=O)N2CC(C(=O)O)Oc3ccc(Cl)cc32)cc1 (centres undefined)	none
CCOc1ccc(Nc2nnc(SCc3nc4ccccc4c(=O)[nH]3)s2)cc1	EBNA-1 inhibitor 38 | EBNA-1 confirm 52 | ZTA counter trip inactive
CCCCCCSc1ccc(-c2nc3ccc(C)cn3c2NCc2ccccc2)cc1	none
O=C(c1ccc(S(=O)(=O)N2CCCCCC2)cc1)N1CCC(CN2C(=O)c3cccc4cccc(c34)C2=O)CC1	EBNA-1 inhibitor 30 | EBNA-1 confirm inactive | ZTA counter trip inactive
O=C(CSc1nnc(SCc2ccc(Cl)cc2)s1)N/N=C/c1c(Cl)cccc1Cl	EBNA-1 inhibitor 35 | EBNA-1 confirm inactive | ZTA counter trip inactive
Nc1c(C(=O)Nc2ccc3c(c2)OCCO3)nnn1Cc1cccc(Cl)c1	EBNA-1 inhibitor 54 | EBNA-1 confirm 108 | ZTA counter trip inactive
O=C(Nc1ccc(F)cc1)N(Cc1ccco1)Cc1cc2cc3c(cc2[nH]c1=O)OCO3	EBNA-1 inhibitor 28 | EBNA-1 confirm inactive | ZTA counter trip inactive
CC1=CC(=C(C#N)C#N)C=C(C)N1CCN1CCN(C(=O)Nc2ccc(Cl)c(Cl)c2)CC1	EBNA-1 inhibitor 76 | EBNA-1 confirm 65 | ZTA counter trip inactive
Cc1ccccc1CNc1nnnn1C	none
Nc1nc(-c2ccccn2)nc(N)c1Cc1ccc(Cl)cc1Cl	none
COc1ccc(N=C2NC(=O)/C(=C/C=C/c3ccccc3)S2)cc1	EBNA-1 inhibitor 32 | EBNA-1 confirm 29 | ZTA counter trip inactive
CN(C)S(=O)(=O)N1CCN(CC(=O)Nc2ccc(F)cc2)CC1	none
